ChEMBL document CHEMBL1157539, “Thousands of chemical starting points for antimalarial lead identification” (Nature, 2010)

Tests used:
Type in all cases: functional
Plasmodium falciparum [1] = experiment: GSK_TCMDC: Inhibition of Plasmodium falciparum 3D7 in whole red blood cells, using parasite LDH activity as an index of growth. Test compounds present at 2uM
Plasmodium falciparum [2] = experiment: GSK_TCMDC: Inhibition of Plasmodium falciparum Dd2 in whole red blood cells, using parasite LDH activity as an index of growth. Test compounds present at 2uM
HepG2 = experiment: GSK_TCMDC: Percent inhibition of human HepG2 cell line. Test compounds present at 10uM.

`Cc1c(Cn2ncc(N3CCC(N)CC3)c(Cl)c2=O)cccc1NC(=O)Nc1ccc(-c2ccccc2)cc1.O=C(O)C(F)(F)F` gave an Inhibition (Plasmodium falciparum [1]) of 97%, an Inhibition (Plasmodium falciparum [2]) of 43% and an Inhibition (HepG2) of 19%.

For `CCCC(C)Nc1nc(C)cc(N[C@@H](CC(C)C)C(=O)NCCOc2ccccc2)n1.O=C(O)C(F)(F)F` (some centres not stated), the Inhibition (Plasmodium falciparum [1]) was 93%, the Inhibition (Plasmodium falciparum [2]) was 28% and the Inhibition (HepG2) was 15%.

`COc1ccccc1NC(=O)c1cc(C(=O)c2cc(Cl)ccc2O)cn(-c2ccccc2OC)c1=O` was tested, and the Inhibition (Plasmodium falciparum [1]) was 92%, the Inhibition (Plasmodium falciparum [2]) was 31% and the Inhibition (HepG2) was 9%.

Molecule `COc1ccc(NC(=O)[C@H](Cc2ccccc2)Nc2cc(C)nc(NCc3ccccc3C)n2)cc1.O=C(O)C(F)(F)F` has an Inhibition (Plasmodium falciparum [1]) of 100%, an Inhibition (Plasmodium falciparum [2]) of 71% and an Inhibition (HepG2) of 16%.

In the case of `CS(=O)(=O)NCCCNCc1ccc(-c2ccc(-c3nc4cc(C(F)(F)F)ccc4[nH]3)s2)cc1.O=C(O)C(F)(F)F`, the Inhibition (Plasmodium falciparum [1]) is reported as 99%, the Inhibition (Plasmodium falciparum [2]) is reported as 73% and the Inhibition (HepG2) is reported as 21%.

For `COc1ccc2nccc([C@@H](O)CN3CCC(NCCNc4ccccn4)CC3)c2c1.O=C(O)C(=O)O`, the Inhibition (Plasmodium falciparum [1]) was 100%, the Inhibition (Plasmodium falciparum [2]) was 14% and the Inhibition (HepG2) was 18%.

In the case of `CN(C)C(CNC(=O)c1cc(-c2ccncc2)c(-c2ccc(NC(=O)Nc3cccc(Cl)c3)cc2)o1)c1ccccc1.O=C(O)C(F)(F)F` (configuration not stated), the Inhibition (Plasmodium falciparum [1]) is reported as 100%, the Inhibition (Plasmodium falciparum [2]) is reported as 100% and the Inhibition (HepG2) is reported as 12%.

Work on `Cc1cc(N[C@@H](Cc2ccccc2)C(=O)NCc2cccc(F)c2)nc(NCCc2ccc(F)cc2)n1.O=C(O)C(F)(F)F` yielded an Inhibition (Plasmodium falciparum [1]) of 99%, an Inhibition (Plasmodium falciparum [2]) of 69% and an Inhibition (HepG2) of 0%.

`NC(=O)c1cc2nc(Nc3ccc(F)cc3)nc(Nc3ccc(S(N)(=O)=O)cc3)c2[nH]1.O=CO` gave an Inhibition (Plasmodium falciparum [1]) of 100%, an Inhibition (Plasmodium falciparum [2]) of 99% and an Inhibition (HepG2) of 2%.

With `CC(C)C[C@H](NC(=O)c1cc(-c2ccc(F)cc2)no1)C(=O)O.CC(C)C[C@H](NC(=O)c1conc1-c1ccc(F)cc1)C(=O)O` the Inhibition (Plasmodium falciparum [1]) was 82%, the Inhibition (Plasmodium falciparum [2]) was 4% and the Inhibition (HepG2) was 7%.

`Cc1ccc(Cn2cnc(N3CC(C)NC(C)C3)cc2=O)cc1NC(=O)Nc1ccc(-c2ccccc2)cc1.O=C(O)C(F)(F)F` (configuration not stated) gave an Inhibition (Plasmodium falciparum [1]) of 96%, an Inhibition (Plasmodium falciparum [2]) of 15% and an Inhibition (HepG2) of 18%.

With `Cc1cccc(C)c1CNc1nc(N2CCOCC2)cc2c(C)c(C)[nH]c12.Cl` the Inhibition (Plasmodium falciparum [1]) was 92%, the Inhibition (Plasmodium falciparum [2]) was 64% and the Inhibition (HepG2) was 51%.

`CNC(=O)c1cnc(Nc2ccc(N3CCN(C)CC3)cc2)nc1Nc1cccc([N+](=O)[O-])c1.O=C(O)C(F)(F)F` gave an Inhibition (Plasmodium falciparum [1]) of 100%, an Inhibition (Plasmodium falciparum [2]) of 100% and an Inhibition (HepG2) of 31%.

For `Br.CC(C)(C)c1ccc(Cn2c(=N)n(CC(=O)c3ccc(-c4ccccc4)cc3)c3ccccc32)cc1`, the Inhibition (Plasmodium falciparum [1]) was 98%, the Inhibition (Plasmodium falciparum [2]) was 50% and the Inhibition (HepG2) was 63%.

Molecule `CC(O)C1CCCCN1C(=O)c1cccc(-c2ccc(-c3nc4cc(F)ccc4[nH]3)cc2)c1` (configuration not stated) has an Inhibition (Plasmodium falciparum [1]) of 100%, an Inhibition (Plasmodium falciparum [2]) of 99% and an Inhibition (HepG2) of 46%.

`CCCC(C)Nc1nc(C)cc(N[C@@H](CC(C)C)C(=O)Nc2ccc(OC)cc2)n1.O=C(O)C(F)(F)F` (some centres not stated) showed an Inhibition (Plasmodium falciparum [1]) of 98%, an Inhibition (Plasmodium falciparum [2]) of 68% and an Inhibition (HepG2) of 18%.

`O=C(/C=C/c1ccc(Cl)c(Cl)c1)NCCCCCN1CC[C@H](NC(=O)c2ccc3c(c2)OCO3)C1` gave an Inhibition (Plasmodium falciparum [1]) of 94%, an Inhibition (Plasmodium falciparum [2]) of 3% and an Inhibition (HepG2) of 32%.

`O=C(Nc1ccc(-c2cccc(-c3nc4cc(F)ccc4[nH]3)c2)cc1)Nc1ccc(Cl)c(Cl)c1` was tested, and the Inhibition (Plasmodium falciparum [1]) was 99%, the Inhibition (Plasmodium falciparum [2]) was 24% and the Inhibition (HepG2) was 68%.

`COc1ccc2nc3cc(Cl)ccc3c(NCCCCNc3c4ccc(Cl)cc4nc4ccc(OC)cc34)c2c1` was tested, and the Inhibition (Plasmodium falciparum [1]) was 99%, the Inhibition (Plasmodium falciparum [2]) was 99% and the Inhibition (HepG2) was 20%.

With `Clc1ccccc1C=NN=c1cc[nH]c2ccccc12` the Inhibition (Plasmodium falciparum [1]) was 100%, the Inhibition (Plasmodium falciparum [2]) was 50% and the Inhibition (HepG2) was 25%.

In the case of `O=C(O)C(F)(F)F.Oc1ccc(CCNc2nc(NCCCOc3ccccc3-c3cccnc3)nc(N3CCNCC3)n2)cc1`, the Inhibition (Plasmodium falciparum [1]) is reported as 92%, the Inhibition (Plasmodium falciparum [2]) is reported as 1% and the Inhibition (HepG2) is reported as 10%.

For `O=C(Nc1cccc(-c2ccc(-c3nc4cc(C(F)(F)F)ccc4[nH]3)s2)c1)c1ccncc1`, the Inhibition (Plasmodium falciparum [1]) was 99%, the Inhibition (Plasmodium falciparum [2]) was 46% and the Inhibition (HepG2) was 79%.

Molecule `CCCC(C)Nc1nc(C)cc(N[C@@H](CC(C)C)C(=O)NCCc2ccccc2)n1.O=C(O)C(F)(F)F` (some centres not stated) has an Inhibition (Plasmodium falciparum [1]) of 96%, an Inhibition (Plasmodium falciparum [2]) of 51% and an Inhibition (HepG2) of 9%.

`CCN(CC)CCN(Cc1ccc(-c2ccc(C(F)(F)F)cc2)cc1)C(=O)Cn1c(CCc2cccc(F)c2F)nc(=O)c2cc(F)ccc21.O=C(O)C(O)C(O)C(=O)O` was tested, and the Inhibition (Plasmodium falciparum [1]) was 98%, the Inhibition (Plasmodium falciparum [2]) was 45% and the Inhibition (HepG2) was 15%.

In the case of `Cl.OC(CN1CCN(c2cccc(Cl)c2)CC1)C(c1ccccc1)c1ccccc1` (configuration not stated), the Inhibition (Plasmodium falciparum [1]) is reported as 85%, the Inhibition (Plasmodium falciparum [2]) is reported as 4% and the Inhibition (HepG2) is reported as 0%.

With `COc1ccc(CNCc2cccc(-c3cccc(-c4nc5cc(F)ccc5[nH]4)c3)c2)cc1.O=C(O)C(F)(F)F` the Inhibition (Plasmodium falciparum [1]) was 100%, the Inhibition (Plasmodium falciparum [2]) was 55% and the Inhibition (HepG2) was 18%.

In the case of `COc1cc2nc(N3CCC(CNC(=O)c4ccc(-c5ccccc5)cc4)CC3)nc(N)c2cc1OC`, the Inhibition (Plasmodium falciparum [1]) is reported as 93%, the Inhibition (Plasmodium falciparum [2]) is reported as 92% and the Inhibition (HepG2) is reported as 11%.

Molecule `O=C(Cc1ccc[n+]([O-])c1)Nc1cccc(-c2cccc(-c3nc4cc(F)ccc4[nH]3)c2)c1` has an Inhibition (Plasmodium falciparum [1]) of 92%, an Inhibition (Plasmodium falciparum [2]) of 98% and an Inhibition (HepG2) of 28%.

For `O=C(Nc1cccc(-c2cccc(-c3nc4ccccc4[nH]3)c2)c1)c1cccnc1`, the Inhibition (Plasmodium falciparum [1]) was 95%, the Inhibition (Plasmodium falciparum [2]) was 14% and the Inhibition (HepG2) was 12%.
